# Measured values: the supplement of paper PMC6555819
# Key:
# Assay in all cases: PBM binding z-score (relative to random genomic background probes); higher = stronger binding; sequences stand for … in GC…GCGATTGACAGCGTAGAATGAAGG
# [1] = system: FXR:RXRa (NR concentration 270 nM, RXRa partner concentration 90 nM)
# Summary of the method: (§1)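 Custom Agilent 4×180K protein-binding microarrays carried double-stranded probes. Their 34-nt variable regions held direct-repeat seeds, single-nucleotide variants, half-site ablations and random human genomic background sequences. Arrays were incubated 1 h with ligand-free nuclear receptor dimers in PBS pH 7.4, 2% milk, 0.02% Triton X-100, 1 mM DTT, 0.2 mg/mL BSA and 0.4 mg/ml salmon testes DNA. Antibodies against each partner (one per run) detected binding, and scanned fluorescence was regression-normalized. Binding z-scores use random background probes as reference.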
# [2] = system: LXRa:RXRa (NR concentration 270 nM, RXRa partner concentration 90 nM)
# Summary of the method: as §1
# [3] = system: LXRa homodimer (NR concentration 270 nM)
# Summary of the method: as §1
# [4] = system: LXRb:RXRa (NR concentration 270 nM, RXRa partner concentration 90 nM)
# Summary of the method: as §1
# [5] = system: LXRb homodimer (NR concentration 270 nM)
# Summary of the method: as §1
# [6] = system: PPARa:RXRa (NR concentration 270 nM, RXRa partner concentration 90 nM)
# Summary of the method: as §1
# [7] = system: PPARg:RXRa (NR concentration 180 nM, RXRa partner concentration 90 nM)
# Summary of the method: as §1
# [8] = system: PPARg:RXRa 270nM:90nM, anti-RXR (NR concentration 270 nM, RXRa partner concentration 90 nM)
# Summary of the method: as §1
# [9] = system: PPARg:RXRa 30nM:10nM, anti-RXR (NR concentration 30 nM, RXRa partner concentration 10 nM)
# Summary of the method: as §1
# [10] = system: PPARg:RXRa 90nM:30nM, anti-RXR (NR concentration 90 nM, RXRa partner concentration 30 nM)
# Summary of the method: as §1
# [11] = system: PPARg:RXRa DBDmut IVT, anti-RXR (DBD mutation: RXRa K156A/R161A, NR concentration 270 nM, RXRa partner concentration 90 nM)
# Summary of the method: as §1
# [12] = system: PPARg:RXRa IVT, anti-PPARg (NR concentration 270 nM, RXRa partner concentration 90 nM)
# Summary of the method: as §1
# [13] = system: PPARg DBDmut:RXRa IVT, anti-PPARg (DBD mutation: PPARg1 K132A/R137A, NR concentration 270 nM, RXRa partner concentration 90 nM)
# Summary of the method: as §1
# [14] = system: PPARg DBDmut IVT, anti-PPARg (DBD mutation: PPARg1 K132A/R137A, NR concentration 270 nM)
# Summary of the method: as §1
# [15] = system: PPARg homodimer (NR concentration 180 nM)
# Summary of the method: as §1
# [16] = system: PXR:RXRa (NR concentration 270 nM, RXRa partner concentration 90 nM)
# Summary of the method: as §1
# [17] = system: PXR homodimer (NR concentration 270 nM)
# Summary of the method: as §1
# [18] = system: RARa:RXR (NR concentration 270 nM, RXRa partner concentration 90 nM)
# Summary of the method: as §1
# [19] = system: RARa homodimer (NR concentration 270 nM)
# Summary of the method: as §1
# [20] = system: RARb:RXRa (NR concentration 270 nM, RXRa partner concentration 90 nM)
# Summary of the method: as §1
Sequence,PBM binding z-score [1],PBM binding z-score [2],PBM binding z-score [3],PBM binding z-score [4],PBM binding z-score [5],PBM binding z-score [6],PBM binding z-score [7],PBM binding z-score [8],PBM binding z-score [9],PBM binding z-score [10],PBM binding z-score [11],PBM binding z-score [12],PBM binding z-score [13],PBM binding z-score [14],PBM binding z-score [15],PBM binding z-score [16],PBM binding z-score [17],PBM binding z-score [18],PBM binding z-score [19],PBM binding z-score [20]
TGTCAAAGTTCAGAGGTAACGTAAGTATCCACAC,4.53,4.37,1.55,2.56,0.204,4.07,6.27,6.33,3.46,6.02,-0.368,3.54,0.775,1.39,2.26,3.39,0.858,3.43,0.97,4.36
CCTACTGGGCCAAGGTCCTTGATCAGTCAAAGCA,-2.77,-0.638,-0.83,-0.659,-1.31,0.607,0.83,1.73,-0.152,0.845,3.51,3.4,-1.28,-1.15,-0.287,-0.74,-0.766,-0.787,-1.65,0.256
TCGCGGAGGACACGAAAGGTCAGAGCTCGACATC,2.61,3.72,2.77,3.12,-0.812,3.59,1.18,2.51,0.965,1.95,0.791,1.5,0.00207,-0.746,2.36,3.97,0.407,4.24,1.04,4.03
CCAGAAAGGTGAGAAGGTAACTCAGCCTCGATTA,0.521,0.782,-0.167,0.842,-0.293,2.47,1.02,1.49,0.32,0.796,2.89,1.98,-0.302,-0.361,1.15,0.319,-0.419,1.28,0.133,2.67
CGTCCAAGGTCAAGGCCAGTGAAAGAGACTCGAA,7.2,5.21,0.208,3.73,0.00439,5.55,4.75,5.05,1.48,3.69,2.93,3.4,0.269,-0.184,2.5,3.44,0.449,4.09,0.0458,5.19
CCTACTGGGCCCAAAAGGTCATTGATGCCGATAA,4.23,4.84,3.68,4.62,0.521,4.61,1.78,3.47,0.593,2.69,0.117,1.66,-0.622,-1.17,2.86,4.97,1.92,5.31,1.46,3.93
CTAACTAGGTCAAGGACAGTGAATCTCCGCACGC,3.07,2.43,0.51,1.58,0.129,4.99,8.18,6.92,4.93,6.92,8.7,8.66,2.25,1.42,3.48,1.21,0.296,1.87,0.59,4.08
CCTACTGGGCCAAAGTCATTGATCAGTCAAAGCA,-0.681,-0.266,-0.412,-0.243,-1.2,0.687,1.42,2.53,0.485,1.74,4.29,3.6,-0.537,-0.517,-0.302,-0.584,-0.623,-0.335,-1.15,0.121
TCATATAGGTAAAATGTGAAAGTCGGTGTGGTAA,0.975,0.902,0.119,0.595,0.134,2.27,3.1,4.54,4.42,4.95,4.79,2.51,0.236,0.643,0.891,0.357,0.248,0.634,0.307,0.176
ATATGTAGGTTAGCTGTGGTCATTCAGACTAGGC,0.89,1.93,0.212,0.643,0.0822,2.29,3.3,2.79,0.838,1.89,6.97,6.07,2.72,2.03,1.37,1.3,0.0563,1.3,0.467,1.2
CGTCAAAGCTCAAGGTAACGTAACAGAAAGCAGC,-0.214,-0.485,-0.372,-0.335,-0.863,-0.0672,0.521,-0.193,0.0179,0.133,0.0198,-0.221,-1.47,-0.249,-0.421,-0.257,-0.303,0.0827,-0.0827,-0.0501
ACCAGCAGGCCAAGTTTGGGTCACTCAAACAAAG,0.266,-0.108,-0.521,0.635,-0.887,1.31,-0.217,0.223,-0.767,-0.323,-0.512,0.814,-0.754,-1.36,0.25,0.747,-0.419,1.27,-0.97,1.89
CAAACTAGGTCAAAGGCCAAAGTCGAGCCAACCA,5.15,3.93,0.637,3.08,-0.153,6.63,11.3,9.98,9.75,10.9,7.91,8.52,1.47,0.202,1.73,2.9,0.159,4.68,0.255,4.31
GCTACAGGGTCAGCTAGAGGCCAGAGTATGGAAA,4.62,2.54,-0.26,2.36,-0.67,4.6,2.79,2.91,0.541,1.78,1.26,1.75,-0.627,-0.389,1.43,3.1,-0.36,4,-0.208,4.32
